pPAFAH inh: inhibitors of human plasma PAF acetylhydrolase (pPAFAH). recombinant pPAFAH, FP-rhodamine probe fluorescence polarization. inhibition, % at 3.39 µM. 330,000 tested, 1.5% active;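 active = inhibition above the mean inhibition across the screen plus 3 SD, cut at about 25% in these data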;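 also: inhibitors block binding of the rhodamine activity-based probe so polarization drops; 0% = enzyme with DMSO and 100% = wells lacking pPAFAH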
PfM18AAP inh-1: PfM18AAP enzyme inhibition. recombinant PfM18AAP, H-Glu-NHMec fluorogenic cleavage. inhibition, % at 7.35 µM. 290,000 tested, 1.2% active. AID 1822;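 active = inhibition above the campaign mean inhibition over all tested compounds plus 3 SD, cut at about 28% in these data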;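 also: 0% = plate median of test compound wells and 100% = 2 mM ZnCl2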
PAFAH1B3 inh: PAFAH1B3 (human) inhibition. Q15102. recombinant PAFAH1B3, FP-rhodamine probe, fluorescence polarization. inhibition, % at 3.39 µM. 340,000 tested, 0.28% active. AID 492972;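 active = inhibition above the screen-wide average of all tested compounds plus 3 SD, cut at about 25% in these data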;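 also: 0% = enzyme with DMSO only and 100% = wells lacking PAFAH1B3 protein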
DSG3 Ab inh: human desmoglein-3 autoantibody binding inhibition; DSG3-coupled beads, scFv-anti-DSG3-GFP binding, flow cytometry; active compounds read low; binding (percent of control), % at 10 µM; 310,000 tested, 0.48% active;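 active = binding more than 3 SD below its plate's average and above zero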;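 also: hits lower antibody fragment binding to DSG3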
PAFAH2 inh: inhibitors of human PAFAH2; AID 492956; Q99487; recombinant PAFAH2, FP-rhodamine activity probe, fluorescence polarization; 340,000 tested, 0.99% active; inhibition, % at 3.39 µM;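 active = inhibition above the mean over all tested compounds plus 3 SD, cut at about 30% in these data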;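 also: inhibitors block probe labeling of enzyme so polarization drops; 0% = enzyme with DMSO and 100% = wells lacking PAFAH2 protein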
PAFAH1B2 FP inh: inhibitors of human PAFAH1B2; P68402; 340,000 tested, 1.2% active; inhibition, % at 3.39 µM; recombinant PAFAH1B2, FP-rhodamine activity probe, fluorescence polarization;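 active = inhibition above the mean of all tested compounds plus 3 SD, cut at about 24% in these data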;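 also: 0% = enzyme with DMSO and 100% = wells lacking PAFAH1B2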
Target sequence (P68402 whole entry, looked up): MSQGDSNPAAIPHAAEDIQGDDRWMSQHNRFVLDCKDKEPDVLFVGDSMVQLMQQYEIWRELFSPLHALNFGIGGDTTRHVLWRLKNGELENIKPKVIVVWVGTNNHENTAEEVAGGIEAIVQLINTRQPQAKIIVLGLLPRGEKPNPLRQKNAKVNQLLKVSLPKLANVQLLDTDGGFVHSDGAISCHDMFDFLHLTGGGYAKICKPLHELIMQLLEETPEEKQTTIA
PfM18AAP inh-2: PfM18AAP inhibition, confirmation. inhibition, % at 7.35 µM. recombinant PfM18AAP, H-Glu-NHMec fluorogenic cleavage. 2,400 tested, 28% active. AID 2170. shares compounds with PfM18AAP inh-1;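 active = mean inhibition over replicate wells above the hit cutoff set for the earlier primary screen, cut at about 29% in these data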;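 also: 0% = median of test compound wells and 100% = 2 mM ZnCl2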
CTSL1 counter: counter-screen for PFM18AAP inhibitors: confirmation of human cathepsin L inhibitors | shares compounds with PfM18AAP inh-1 | purified cathepsin L1, Z-Leu-Arg-MCA fluorescence | inhibition, % at 5.96 µM | 2,400 tested, under 10 active | AID 2178;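 active = average inhibition across replicates above the hit cutoff set in the earlier primary screen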;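 also: 0% = median of test compound wells and 100% = Z-Phe-Ala-diazomethylketone 1 µM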
Target sequence (P07711 whole entry, looked up): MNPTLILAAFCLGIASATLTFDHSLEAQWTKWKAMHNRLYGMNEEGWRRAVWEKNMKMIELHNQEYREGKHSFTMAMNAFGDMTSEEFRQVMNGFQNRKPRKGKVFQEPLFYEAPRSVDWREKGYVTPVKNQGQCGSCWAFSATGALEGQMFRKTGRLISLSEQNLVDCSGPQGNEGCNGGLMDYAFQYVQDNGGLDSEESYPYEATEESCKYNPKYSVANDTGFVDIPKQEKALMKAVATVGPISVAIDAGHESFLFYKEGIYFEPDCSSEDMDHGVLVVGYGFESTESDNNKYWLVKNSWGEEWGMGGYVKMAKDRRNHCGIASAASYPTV
The depositor's hits bear a star; nt = not tested or not shown; ! = not confirmed by another sample. Shown are actives, neighbours in structure and some others; about 3.8% of the full set was active somewhere.

SMILES	pPAFAH inh	PfM18AAP inh-1	PAFAH1B3 inh	DSG3 Ab inh	PAFAH2 inh	PAFAH1B2 FP inh	others
CN1C(=O)NC(=O)/C(=C/c2ccc([N+](=O)[O-])s2)C1=O	25*	12	23	96	29	22
O=C1CCCN1c1ccc(S(=O)(=O)O)cc1 (tested in a mixture with another compound)	-1	80*	6	101	2	4	PfM18AAP inh-2=79*;CTSL1 counter=-4
Cc1cc(C(=O)OC(C)C(=O)Nc2ccccc2)c(C)n1C1CC1 (stereo unspecified)	nt	nt	nt	98	nt	nt
COC(=O)[C@]1(C)C[C@H]1[C@H](NP(=O)(c1ccccc1)c1ccccc1)c1ccccc1	-2	-3	4	98	-5	-4
NS(=O)(=O)c1ccc(N=Nc2c(O)[nH]c(=S)[nH]c2=O)cc1	7	32*	8	89	-2	3	PfM18AAP inh-2=11;CTSL1 counter=14
O=C(Cc1ccccc1)N1CCN(Cc2ccc(Cl)cc2)CC1	nt	nt	14	103	1	18
Cn1cccc1C1CCCN1CC(=O)Nc1ccc(C#N)c(Cl)c1 (stereo unspecified)	3	nt	3	126	-2	4
CC(=O)NC(Cc1ccc(N(CCCl)CCCl)cc1)C(=O)O (stereo unspecified)	-2	8	5	97	4	7
CN1[C@@H]2CC[C@H]1CC(OC1c3ccccc3CCc3ccccc31)C2 (stereo partly specified)	-5	nt	-8	110	9	3
[N-]=[N+]=NC1C[C@H](n2ccc(=O)[nH]c2=O)O[C@@H]1CO (stereo partly specified)	1	-7	-12	101	-9	2
CCC1([N+](=O)[O-])COP(N)(=O)OC1 (stereo unspecified)	nt	nt	-1	90	-1	1
Cc1cc(C)c(C)c(C(O)(C(=O)O)c2ccccc2)c1 (stereo unspecified)	nt	nt	nt	105	nt	nt
O=C(NCC1=C(c2ccc3ccccc3c2)C[C@@H]2CC[C@H]1N2Cc1ccco1)c1ccc([N+](=O)[O-])cc1	nt	nt	nt	104	nt	nt
c1ccc2[nH]c(CCN3CCCCC3)nc2c1	nt	nt	nt	96	nt	nt
CN1CCN(c2ccc(N)cc2)CC1	1	-5	-2	100	-7	2
Cc1nc2ccc(P(=O)(O)O)cc2s1	3	50*	nt	nt	nt	nt	PfM18AAP inh-2=9;CTSL1 counter=0
CN1CCC(c2c[nH]c3ccc(O)cc23)CC1	nt	nt	4	98	5	-8
O=c1[nH]c(=O)n(-c2ccc(F)cc2)c(O)c1/C=C1\C=Nc2ccccc21	2	32*	0	123	5	1	PfM18AAP inh-2=29*;CTSL1 counter=-5
NCc1cc(=O)[nH]o1	-6	nt	-8	131	-2	1
NS(=O)(=O)c1ccc(-c2ccc(C=C3C(=O)NC(=O)NC3=O)o2)cc1	0	15	9	96	3	-1
CCN(CC)c1ccc(N=Cc2c(O)n(-c3ccc(OC)cc3)c(=O)[nH]c2=O)cc1	25*	42*	5	nt	1	1	PfM18AAP inh-2=-35;CTSL1 counter=1
CCn1c(O)c(/C=N/NC(=O)c2ccccc2)c(=O)n(CC)c1=S	22	-8	nt	107	nt	nt
Cc1ccc(CN2CCC3CCC(C3)C2)c(O)c1 (stereo unspecified)	nt	nt	3	95	5	6
O=C(O)c1cccc2c1NC(c1cccc([N+](=O)[O-])c1)C1CC(Sc3ccccc3[N+](=O)[O-])C(Cl)C21 (stereo unspecified)	nt	21	11	99	37*	18
CN1CCN(c2ccc(N)c(N3CCN(C)CC3)c2)CC1	-3	30*	10	106	1	-9
SMILES	pPAFAH inh	PfM18AAP inh-1	PAFAH1B3 inh	DSG3 Ab inh	PAFAH2 inh	PAFAH1B2 FP inh	others
Cn1c(O)c(C(=N)COc2ccccc2)c(=O)n(C)c1=O	2	-1	5	99	-4	2
CCC(=Nc1cc(OC)ccc1OC)c1c(O)[nH]c(=O)[nH]c1=O	9	29*	0	99	-5	1
CCCCn1c(NC(=O)c2ccc(Br)o2)c(C(=O)OCC)c2nc3ccccc3nc21	11	10	77*	81	41*	38*
CCOC(=O)c1cc(C)sc1/N=C/C1C(=O)NC(=S)NC1=O	0	-20	-6	69*	-15	-7
Cc1ccc(OP2(=O)Nc3cc(C)c(C)cc3S2)cc1 (stereo unspecified)	nt	nt	8	107	-1	17
COc1ccc(/C=N/N=C(/N)N[N+](=O)[O-])c(OC)c1	3	-7	1	101	4	3
O=[N+]([O-])c1ccc(N2CCCCCC2)c2nonc12	12	6	-15	266	4	9
CNC(=O)Oc1cccc(-c2cn3cc(OC(=O)NC)ccc3n2)c1	11	31*	9	80	11	14
Cn1c(O)c(C(=Nc2ccccc2)SCc2ccc(Cl)cc2)c(=O)n(C)c1=O	4	6	5	108	12	26*
O=C(NC1(C(F)(F)F)Oc2ccccc2O1)N1CCC2(CC1)OCCO2	6	71*	11	136	-4	5	PfM18AAP inh-2=68*;CTSL1 counter=-9
NCC(O)c1cc(O)c(O)cc1F (stereo unspecified)	27*	nt	2	nt	4	1
O=c1[nH]c(=O)n(-c2ccccc2F)c(O)c1/C=C1\C=Nc2ccccc21	2	42*	4	92	13	0	PfM18AAP inh-2=41*;CTSL1 counter=-2
Cc1ccc(OC(=O)N(C)C[C@@H]2OCc3cnnn3CCCC(=O)N([C@@H](C)CO)C[C@@H]2C)cc1	nt	nt	nt	99	nt	nt
N#Cc1ccc(NC(=S)N2Cc3ccccc3-n3nncc3C2)cc1	nt	nt	nt	98	nt	nt
Cc1cc(/C=C2\C(=O)NC(=O)N(c3ccccc3F)C2=O)c(C)n1-c1cc(C(=O)O)cc(C(=O)O)c1	9	30*	8	84	6	6
CCN(CC)P(=S)(c1c(C)nc2ccccn12)c1c(C)nc2ccccn12	2	32*	6	97	2	3	PfM18AAP inh-2=-15;CTSL1 counter=0

Screens (PubChem BioAssay)
